This note sets out measurements from PubChem BioAssay (NCATS).

The subject of the test is Zika virus NS2B-NS3 protease. Put plainly: Primary screen GU AMC qHTS for Zika virus inhibitors (AID 1347154). Further: nearly all actives have a fitted effect of over 70% in size. Summed up: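 Unlinked Zika NS2B hydrophilic domain–NS3 protease complex at 25 nM in 10 mM Tris-HCl pH 8.0, 0.01% Tween 20, with an AMC peptide substrate. Fluorescence change (340/450 nm) over 15 min at room temperature, normalized to controls, fitted to 4-parameter Hill.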
On the technique in general: qHTS replaces the single test concentration by a dilution series.

Results filed as inconclusive are left out. Where a call stands in place of a potency, no number is given. Active and inactive are the calls of the source. The call rests on the fitted dose curve; in most records, active means well fitted inhibition curve with a large enough effect; inconclusive means small, poorly fitted or top-dose-only effect; inactive means flat fitted curve, though single readings scatter.

As for `CCn1c(=O)n(C2=C(CO)CN(CC3CCCCCCC3)CC2)c2ccccc21`, the Potency result was “inactive”.
